Data published in the OligoGym collection.

target: CLDN23; test: pooled miR-30 sensor sort-seq; sequence = guide strand; details: shRNA
Further: reference of the scale not given here.

Row | Sequence | sensor-assay potency score (higher = more potent)
1 | ATGGTGCTGACGCTGCTGCGGC | -1.77
2 | TTGGGCTCGTCCTGCCAGCAGC | -1.78
3 | TGTAGCTGACCTGCACCGTGAC | -0.702
4 | TAGTACTTGATGGCGGGCGCCA | -1.32
5 | TCGCTGTAGTACTTGATGGCGG | -1.12
6 | TGGCCGTCGCTGTAGTACTTGA | -1.77
7 | TGGATGGTGCTGACGCTGCTGC | -1.17
8 | AAGTTGGGCTCGTCCTGCCAGC | -1.5
9 | TTGGATGGTGCTGACGCTGCTG | -0.0148
10 | TTGAGCAGGAGCCCGCAGGGCG | -1.37
11 | TACAACTCCACGTCCACTGGCT | 0.00465
12 | TTGGTGTAGGCCTTGGGCCGCG | -1.14

target: CLDN6; test: as above; details: shRNA

Row | Sequence | sensor-assay potency score (higher = more potent)
13 | AATCCCAGAGGTGAGCACCAGG | -1.46
14 | TAGACCAGCAAGCCGAACAGGG | -0.8
15 | ATGACAAAGACAATCCCAGAGG | -1.76
16 | TTTGATAAAAATGTGAGTGTAA | 0.357
17 | TTCTCCTCCACACAGGTGGTAC | -1.81
18 | TTTGTTAACAGATCATTTGTTT | 0.0812
19 | TTGGGCCTCAGCCACCAGGGGG | -1.51
20 | TAGCGGGCCATGTAATGGCTGG | -1.06
21 | TAGAAGTCCCGGATGATGGCAT | 0.0775
22 | TCCACACAGGTGGTACACTTGG | -1.58
23 | ACAAAGACAATCCCAGAGGTGA | -0.71
24 | ATTAGCGTCAGGACCCCTGAGA | -0.855

target: CLDN9; test: as above; details: shRNA

Row | Sequence | sensor-assay potency score (higher = more potent)
25 | TCGTCCTCCACACACGTGGTAC | -1.58
26 | ATGATGGCGTGCGCCGTCCAGC | -1.9
27 | ATGAGCACCAGGATGCCGGCGA | -0.538
28 | TTGTCCAGTCCAGATGCACCCG | -0.545
29 | TTGCACTGCATCTGGCCCGTGC | -0.338
30 | TCCACACACGTGGTACACTGGG | -1.23
31 | TTCGTCCTCCACACACGTGGTA | -0.498
32 | TTGTAGAAGTCCTGGATGATGG | -1.14
33 | TAGCCCAGCCGAGGTCCGCGGG | -1.28
34 | TAGAAGTCCTGGATGATGGCGT | 0.302
35 | TTTGGAGCCAACGAGCTGCTGC | -0.374

target: CLEC9A; test: as above; details: shRNA

Row | Sequence | sensor-assay potency score (higher = more potent)
36 | TTGGAAGACAGACATTTCTGGT | -0.439
37 | TTGGATGAGTTTTTCTTGCTGC | 0.744
38 | TTAAACAATTCTCTTGACTGGT | -0.125
39 | ATAGTAACAACTTTCTCTGTTC | -0.226
